# Compound activity (PubChem BioAssay)
# This is a sample that favours compounds with a hit; in the whole collection about 3.4% have one here.
# HGIII-sPLA2 inh: Inhibits HGIII-sPLA2 liposome hydrolysis, primary screen; AID 743126; inhibition, % at 12.2 µM; QFRET BODIPY PC-A2 liposome hydrolysis, fluorescence; 370,000 tested, 0.56% active; Q9NZ20;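 active = inhibition above mean plus 3 SD of compounds lying within the high and low control bounds, cut at about 19% in these data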;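 also: 0% = median of test compound wells and 100% = no enzyme DMSO wells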
# Target sequence (Q9NZ20 whole entry, looked up): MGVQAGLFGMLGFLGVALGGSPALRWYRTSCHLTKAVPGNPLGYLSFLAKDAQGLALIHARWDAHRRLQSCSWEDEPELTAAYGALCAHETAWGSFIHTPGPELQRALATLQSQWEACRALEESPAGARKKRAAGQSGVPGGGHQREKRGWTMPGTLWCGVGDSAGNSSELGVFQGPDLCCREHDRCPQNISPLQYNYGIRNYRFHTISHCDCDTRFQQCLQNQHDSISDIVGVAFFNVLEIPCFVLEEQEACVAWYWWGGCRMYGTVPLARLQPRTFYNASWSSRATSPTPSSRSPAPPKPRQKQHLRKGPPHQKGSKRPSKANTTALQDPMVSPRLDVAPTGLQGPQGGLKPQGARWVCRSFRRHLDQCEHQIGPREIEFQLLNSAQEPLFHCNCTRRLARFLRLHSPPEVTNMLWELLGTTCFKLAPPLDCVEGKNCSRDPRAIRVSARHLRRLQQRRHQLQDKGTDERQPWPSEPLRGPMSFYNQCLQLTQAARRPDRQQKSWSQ
# PLCb3 inh: inhibitors of human phospholipase C beta3 | Q01970 | Purified PLC-beta3, fluorogenic substrate, fluorescence | 370,000 tested, 0.18% active | inhibition, % at 12.2 µM; in the data active = inhibition above about 11%;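 also: 0% = median of compound wells on plate and 100% = full blocker control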
# PLC-gamma1 inh: PLC-gamma1 (human) inhibition, primary screen. 370,000 tested, 0.84% active. P19174. AID 720700. inhibition, % at 12.2 µM. purified PLC-gamma1, fluorogenic substrate, fluorescence; in the data active = inhibition above about 9.5%
# ADAM17 inh: ADAM17 inhibition, QFRET primary screen; P78536; recombinant ADAM17, EDANS/DABCYL FRET peptide cleavage; inhibition, % at 6.95 µM; 370,000 tested, 0.83% active;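 active = inhibition above the mean of compounds lying between control limits plus 3 SD, set per campaign, cut at about 8.5% in these data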;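 also: 0% = DMSO-only wells as the low control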
# KLK7 zymogen act: activates the human kallikrein-7 zymogen; 370,000 tested, 0.9% active; P49862; purified proKLK7, EDANS-DABCYL substrate fluorescence; 100% is mature enzyme control, 0% vehicle; activation, % at 7 µM; AID 652039;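 active = activation above the mean of all tested compounds plus 3 SD, computed per campaign excluding outliers beyond control limits, cut at about 13% in these data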
# ADAM10 inh: inhibits human ADAM10; recombinant ADAM10, EDANS/DABCYL FRET peptide cleavage, 3 h; O14672; inhibition, % at 7 µM; AID 720582; 370,000 tested, 0.62% active;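 active = inhibition above a per-campaign cutoff equal to the mean of compounds falling between control-based bounds plus 3 SD, cut at about 20% in these data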;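 also: 0% = DMSO wells while the 100% control is not disclosed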
# ADAM10 ctr: ADAM10 inhibition, counter-screen for ADAM17 exosite hits; shares compounds with ADAM17 inh; recombinant ADAM10, EDANS/DABCYL FRET peptide cleavage, 3 h; inhibition, % at 6.95 µM; 2,900 tested, 47% active; AID 743256;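 active = mean inhibition over the triplicate runs exceeds the activity threshold set in the earlier primary screen, cut at about 20% in these data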;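 also: 0% = DMSO wells and 100% = marimastat wells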
# ADAM17 confirm: confirmation of inhibitors of human ADAM17. 2,900 tested, 65% active. inhibition, % at 6.95 µM. recombinant ADAM17, EDANS/DABCYL QFRET peptide cleavage. shares compounds with ADAM17 inh;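 active = mean inhibition across replicates above the hit cutoff set in the primary screen, cut at about 8.5% in these data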;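 also: 0% = DMSO wells and 100% = marimastat wells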
# Numbers without * were called inactive; nt = not tested or not shown.
SMILES,HGIII-sPLA2 inh,PLCb3 inh,PLC-gamma1 inh,ADAM17 inh,KLK7 zymogen act,ADAM10 inh,ADAM10 ctr,ADAM17 confirm
O=C(OCc1cnc(Cl)s1)c1cccc(Cl)c1Cl,5,4,8,9.0*,-1,7,19,12*
Cn1nc(C(F)(F)F)c(C(=O)Nc2ccc(F)cc2F)c1Sc1cccc(C(F)(F)F)c1,-2,5,5,9.8*,-1,15,10,8
CSc1ccc(C(O)c2ncc(-c3cccc(OCc4ccccc4)c3)[nH]2)cc1 (configuration not stated),-23,-8,-4,9.3*,-1,19,23*,11*
O=C(O)CCC(=O)c1c[nH]c2ccccc12,-4,-2,-1,8.9*,-1,1,9,20*
C[C@H](O)[C@@H]1CN2CCc3c([nH]c4c(-c5ccc6c(c5)OCO6)cccc34)[C@@H]2C[C@@H]1N(C)C(=O)Nc1ccccc1,-8,-4,-2,-2,1,-7,nt,nt
CNC(=O)C[C@@H]1CC[C@@H]2[C@H](COc3ccc(NC(=O)c4cccc(F)c4)cc3C(=O)N2C)O1,4,3,-2,-4,0,-1,nt,nt
C=CC(=O)NC1CCCCN(CC)C1=O (configuration not stated),18,-4,4,-7,0,-13,nt,nt
COC(=O)N1CCC[C@H]1c1cccc2[nH]cc(C)c12,-8,-6,-1,-5,1,-14,nt,nt
Cc1ccccc1C(=O)N(C)[C@H]1C[C@H]2c3[nH]c4c(-c5ccc6c(c5)OCO6)cccc4c3CCN2C[C@H]1[C@H](C)O,-8,-28,-25,2,1,9,nt,nt
COc1ccccc1C1CC(c2ccc(Br)cc2)=NN1C(=O)c1cccnc1 (configuration not stated),-15,-2,5,9.7*,1,17,9,8
N#CCC[C@@H]1CC[C@]2(CCCN(C(=O)c3cccnc3)C2)O1,-1,4,1,3,0,3,nt,nt
COc1ccc(Cn2nnnc2C(c2cccs2)N2CCOCC2)cc1 (configuration not stated),-1,6,4,8.7*,0,5,6,11*
CCc1cc(/C(Cc2ccc3ccccc3n2)=N\O)c(O)cc1O,-52,1,0,9.2*,0,15,30*,22*
Cc1ccc(OCCC(=O)OCC(=O)NC(=O)NC2CCCCC2)cc1,-11,-10,1,9.0*,0,-11,30*,14*
CSc1ccc(C(=O)NCC2CCN(C(=O)C(=O)c3cc4ccccc4o3)CC2)cc1,11,-1,2,1,1,-8,nt,nt
CCCCC(=O)Nc1nnc(C)s1,6,3,1,-3,-1,1,nt,nt
Cc1ccc(Cn2cc(CN3[C@H](Cc4ccccc4)COc4cc(Br)ccc4S3(=O)=O)nn2)cc1,4,0,-1,-3,0,-5,nt,nt
Cc1ccc(NC(=O)c2cc(S(=O)(=O)NCCC3=CCCCC3)ccc2F)cc1,-38,1,8,14*,0,23*,34*,18*
Cc1cccc(Nc2ncccc2C(=O)NCc2cccs2)c1C,-10,4,4,10*,0,16,27*,15*
C#CCn1c(S(=O)(=O)Cc2ccc(F)cc2)nc(-c2ccccc2)c1-c1ccccc1,-5,1,1,8.7*,0,16,22*,16*
CCOc1ccc(S(=O)(=O)Nc2ccc3c(c2)OCO3)cc1,-6,-6,2,-2,0,0,nt,nt
COc1ccccc1C(=O)NCC(=O)NC(C)CCc1ccccc1 (configuration not stated),3,-5,0,9.2*,-1,-7,3,5
CCCNC(=O)C1(C)CCN1C(=O)c1ccccc1CCc1ccccc1 (configuration not stated),-7,3,3,8.8*,0,7,-3,0
O=C(CN(C1CC1)S(=O)(=O)c1ccc(S(=O)(=O)NC2CCCCC2)cc1)Nc1ccccc1,-58,4,2,5,0,10,nt,nt
COc1ccc(CN(CCN2CCOCC2)C(=O)c2ccc(F)cc2F)cc1OC,0,1,-3,-1,1,-4,nt,nt
SMILES,HGIII-sPLA2 inh,PLCb3 inh,PLC-gamma1 inh,ADAM17 inh,KLK7 zymogen act,ADAM10 inh,ADAM10 ctr,ADAM17 confirm
O=C1NC[C@@H](Cc2cccc3ccccc23)N(CCCCC2CCCCC2)C1=O,-4,5,0,11*,1,12,5,4
Cc1ccc(C(C)C)c(OCC(O)CN2CCOCC2)c1 (configuration not stated),-1,4,2,0,0,4,nt,nt
Cn1cc(C2(c3c[nH]c4ccccc34)CCN(C(=O)OC(C)(C)C)CC2)c2ccccc21,-17,-1,1,11*,-1,10,3,7
O=C(CSc1nc2ccc(NC(=O)c3ccccc3C(=O)O)cc2s1)Nc1ccc(F)c([N+](=O)[O-])c1,4,-9,5,9.3*,-1,19,-2,2
COc1ccc(C2C(C(=O)Nc3cc(OC)ccc3OC)CCC(=O)N2c2ccc(OC)cc2)cc1 (configuration not stated),-7,-1,-1,3,0,-6,nt,nt
NC(=O)CC[C@H](NC(=O)c1ccc(F)cc1)C(=O)OCC(=O)Nc1c(F)c(F)c(F)c(F)c1F,0,2,3,-1,1,0,nt,nt
Cc1ccc(C2=NNC(=O)C(P(=O)(c3ccccc3)c3ccccc3)C2)cc1 (configuration not stated),-2,3,4,9.4*,1,2,7,4
O=C1CC(N2CCOCC2)=NC(=O)N1c1ccc(Br)cc1,0,2,2,5,-1,-10,nt,nt
COC(=O)c1ccc(S(=O)(=O)N2CCC(NC(=O)COc3ccc(F)cc3)CC2)cc1,10,-3,1,-3,0,-8,nt,nt
COC(=O)[C@]12C[C@H](CC(=O)N3CCSCC3)C(=O)N(Cc3ccc(Cl)cc3Cl)C1=C[C@H](C(C)C)O[C@@H]2C1CC1,4,-1,-3,-3,0,-2,nt,nt
